# Assay results published in PubChem BioAssay (EPA / NIEHS).
# “And” between values parts separate entries of the source, which are not always exact repeats. Equal entries are not always repeated. Records with an inconclusive call do not appear. The source holds several records for some structures; these can differ, active in one and inactive in another. The source made the active and inactive calls. How the source made its calls, unless noted: active means hit-call score of the fitted dose curve at least 0.9, where 1 is the maximum; inconclusive means response in the unintended direction; inactive means score below 0.9.
# How the values were obtained:
# [1] = read-out: UDP glucuronosyltransferase (UGT1A6), UGT1A6 (gene 54578); assay: LTEA_HepaRG_UGT1A6: Life Technologies and Expression Analysis (LTEA) Assay for UDP glucuronosyltransferase (UGT1A6) using HepaRG (AID 2283539; active means hit-call score of the fitted dose curve at least 0.9, where 1 is the maximum; inactive means score below 0.9); conditions: mRNA level, 48 h; actives raise or lower the signal
# Method in brief: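 Expression was quantified by TaqMan qRT-PCR on Fluidigm arrays with ACTB/GAPDH/POLR2A normalization and bidirectional fitting against 0.5% DMSO. HepaRG cells (~100,000/well) were treated in duplicate for 48 h at eight half-log concentrations up to 100 uM in serum-free induction medium.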
# [2] = read-out: X-box binding protein 1 (XBP1), XBP1 (gene 7494); assay: LTEA_HepaRG_XBP1: Life Technologies and Expression Analysis (LTEA) Assay for X-box binding protein 1 (XBP1) using HepaRG (AID 2283540; active means hit-call score of the fitted dose curve at least 0.9, where 1 is the maximum; inactive means score below 0.9); conditions: mRNA level, 48 h; actives raise or lower the signal
# Method in brief: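 XBP1 transcript by qRT-PCR (housekeeping-normalized: ACTB, GAPDH, POLR2A) after 48 h chemical treatment of HepaRG cells, 8-point half-log series topping at 100 uM, vehicle 0.5% DMSO. Gain and loss of signal fitted relative to DMSO.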
# [3] = LTEA_HepaRG_LDH_cytotoxicity: Cytotoxicity Assessment in the Life Technologies and Expression Analysis (LTEA) Assay (AID 2283563);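 on AC50: LDH activity released into spent culture medium as a marker of cell death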
# Method in brief: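 LDH release into culture medium read after 48 h chemical treatment of HepaRG cells. Duplicate wells, eight-point half-log series topping at 100 uM, 0.5% DMSO vehicle and baseline.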
# [4] = read-out: Cellular tumor antigen p53 (Homo sapiens) (UniProt P04637); assay: LTEA_HepaRG_TP53: Life Technologies and Expression Analysis (LTEA) Assay for Tumor Protein P53 (TP53) using HepaRG (AID 2283537; active means hit-call score of the fitted dose curve at least 0.9, where 1 is the maximum; inactive means score below 0.9); conditions: mRNA level, 48 h; actives raise or lower the signal
# Method in brief: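 TP53 transcript measured by qRT-PCR, normalized to three housekeeping genes, after 48 h treatment of human HepaRG cultures with chemicals from 100 uM downward in half-log steps (0.5% DMSO vehicle, serum-free induction medium). Up- or down-regulation fitted against DMSO.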
# [5] = ATG_XTT_Cytotoxicity: Cytotoxicity Assessment in the Attagene TRANS-FACTORIAL HepG2 Assay (AID 2283584)
# Method in brief: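 Viability endpoint from XTT after 24 h chemical exposure of reporter-transfected human HepG2 liver cells; signal loss fitted relative to DMSO negative control.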
# [6] = molecular target: Cellular tumor antigen p53 (Homo sapiens) (UniProt P04637); assay: TOX21_p53_BLA_p2_ratio: Tox21 HCT-116 p53 Agonism Beta-lactamase Assay, Ratio, Phase 2 (AID 2283592)
# Cellular tumor antigen p53 (Homo sapiens), sequence (P04637 whole entry, looked up): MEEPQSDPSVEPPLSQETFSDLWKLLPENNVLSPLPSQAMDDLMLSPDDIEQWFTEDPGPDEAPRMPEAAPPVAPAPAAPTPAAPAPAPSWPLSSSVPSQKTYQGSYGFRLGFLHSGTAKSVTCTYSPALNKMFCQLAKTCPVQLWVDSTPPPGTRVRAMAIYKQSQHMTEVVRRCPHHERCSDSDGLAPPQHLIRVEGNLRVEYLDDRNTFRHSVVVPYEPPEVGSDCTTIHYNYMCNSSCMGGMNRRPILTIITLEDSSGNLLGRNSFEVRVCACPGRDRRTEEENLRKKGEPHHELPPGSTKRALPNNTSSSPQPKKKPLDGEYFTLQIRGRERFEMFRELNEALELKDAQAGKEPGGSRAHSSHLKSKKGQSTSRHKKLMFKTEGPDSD
# Method in brief: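 Gain-of-signal p53 agonism was scored from the beta-lactamase FRET ratio (460/530 nm, 405 nm excitation) in HCT116 cells treated 16 h at 37C, 5% CO2, with DMSO serving as negative control and baseline.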
# [7] = TOX21_p53_BLA_p3_viability: Viability Assessment in the Tox21 HCT-116 p53 Agonism Beta-lactamase Assay, Phase 3 (AID 2283593);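 further: cells exposed to compound for 16 h before reading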
# Method in brief: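 Cellular ATP was quantified by CellTiter-Glo luminescence, read after 30 min at room temperature. Beforehand, HCT116 cells (4000/well) received compound 5 h post-seeding, 217-fold diluted from DMSO, then incubated 16 h at 37C.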
# [8] = molecular target: Cellular tumor antigen p53 (Homo sapiens) (UniProt P04637); assay: TOX21_p53_BLA_p3_ratio: Tox21 HCT-116 p53 Agonism Beta-lactamase Assay, Ratio, Phase 3 (AID 2283596)
# Method in brief: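 HCT116 p53-bla cells (4000/well) given compound in DMSO (217-fold dilution) after 5 h, incubated 16 h at 37C. CCF4-AM substrate 2 h at room temperature; 460/530 nm emission ratio, gain fitted against DMSO.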
# [9] = TOX21_p53_BLA_p2_viability: Viability Assessment in the Tox21 HCT-116 p53 Agonism Beta-lactamase Assay, Phase 2 (AID 2283591);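 further: compound exposure lasted 16 h at 37 °C; actives lower the ATP signal meaning cytotoxicity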
# Method in brief: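 Cytotoxicity readout: CellTiter-Glo ATP luminescence, 30 min at room temperature, after the beta-lactamase read. Cells were HCT116 exposed 16 h at 37C to compounds pin-transferred at 217-fold dilution from DMSO stocks.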
# [10] = read-out: UDP glucuronosyltransferase (UGT1A1), UGT1A1 (gene 54658); assay: LTEA_HepaRG_UGT1A1: Life Technologies and Expression Analysis (LTEA) Assay for UDP glucuronosyltransferase (UGT1A1) using HepaRG (AID 2283538; active means hit-call score of the fitted dose curve at least 0.9, where 1 is the maximum; inactive means score below 0.9); conditions: mRNA level, 48 h; actives raise or lower the signal
# Method in brief: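 HepaRG cells, 0.5% DMSO vehicle, 48 h exposure in serum-free induction medium to 8-point half-log series topping at 100 uM, in duplicate. UGT1A1 mRNA by Fluidigm qRT-PCR, normalized to ACTB/GAPDH/POLR2A; bidirectional fit versus DMSO.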
smiles,measurement,setting,value
CCC(C)(CC)c1cc(NC(=O)c2c(OC)cccc2OC)on1,outcome,[1],inactive
same,outcome,[2],inactive
same,outcome,[3],inactive
CCC(C)c1cc([N+](=O)[O-])cc([N+](=O)[O-])c1O (stereo unspecified),AC50,[4],1.55 µM (active)
same,AC50,[1],4.17 µM (active)
same,outcome,[2],inactive
same,AC50,[3],3.73 µM (active)
same,outcome,[5],inactive
same,AC50,[6],4.16 µM (active)
same,outcome,[7],inactive
same,AC50,[8],0.984 µM (active)
same,outcome,[8],inactive
Cc1ccccc1[N+](=O)[O-],outcome,[4],inactive
same,outcome,[1],inactive
same,outcome,[2],inactive
same,outcome,[3],inactive
same,outcome,[5],inactive
same,outcome,[9],inactive
same,outcome,[6],inactive
same,outcome,[7],inactive
same,outcome,[8],inactive
CC(C)C(=O)OCC(C)(C)C(OC(=O)C(C)C)C(C)C (stereo unspecified),outcome,[4],inactive
same,outcome,[1],inactive
same,outcome,[2],inactive
same,outcome,[3],inactive
same,outcome,[5],inactive
same,outcome,[6],inactive
same,AC50,[7],46.4 µM (active)
same,outcome,[8],inactive
CCC(C)(c1ccc(O)cc1)c1ccc(O)cc1,outcome,[4],inactive
same,outcome,[1],inactive
same,outcome,[2],inactive
same,outcome,[3],inactive
same,outcome,[5],inactive
same,outcome,[9],inactive
same,AC50,[6],87.1 µM (active) and 71 µM (active)
same,outcome,[7],inactive
same,AC50,[8],86.3 µM (active) and 76.2 µM (active)
Cc1ccc(O)c(C)c1,outcome,[4],inactive
same,outcome,[1],inactive
same,outcome,[2],inactive
same,outcome,[3],inactive
same,outcome,[9],inactive
same,outcome,[6],inactive
same,outcome,[7],inactive
same,outcome,[8],inactive
C=CC(=O)NCNC(=O)C=C,outcome,[4],inactive
same,outcome,[1],inactive
same,outcome,[2],inactive
same,outcome,[3],inactive
same,outcome,[5],inactive
same,outcome,[9],inactive
same,outcome,[7],inactive
same,outcome,[8],inactive
Oc1c(Cl)c(Cl)c(Cl)c(Cl)c1Cl,AC50,[4],6.71 µM (active)
same,AC50,[1],6.77 µM (active)
same,AC50,[2],6.22 µM (active)
same,AC50,[3],6.81 µM (active)
same,outcome,[5],inactive
same,outcome,[9],inactive
same,AC50,[6],8.58 µM (active) and 1.98 µM (active)
same,outcome,[7],inactive
same,AC50,[8],5.71 µM (active) and 1.86 µM (active)
Clc1ccc(C(c2ccccc2Cl)C(Cl)(Cl)Cl)cc1 (stereo unspecified),outcome,[4],inactive
same,outcome,[1],inactive
same,outcome,[2],inactive
same,AC50,[3],77.5 µM (active)
same,outcome,[5],inactive
same,AC50,[9],32.5 µM (active) and 55.2 µM (active)
same,AC50,[6],47.2 µM (active) and 74.1 µM (active)
same,AC50,[7],26.1 µM (active) and 68.2 µM (active)
same,AC50,[8],46.3 µM (active)
same,outcome,[8],inactive
C1CC2OC2CC1C1CO1 (stereo unspecified),outcome,[4],inactive
same,outcome,[1],inactive
same,outcome,[2],inactive
same,outcome,[3],inactive
same,outcome,[5],inactive
same,outcome,[9],inactive
same,outcome,[6],inactive
same,outcome,[8],inactive
ClC1=C(Cl)[C@]2(Cl)[C@@H]3[C@H]4C[C@H]([C@@H]5O[C@H]45)[C@@H]3[C@@]1(Cl)C2(Cl)Cl,outcome,[4],inactive
same,outcome,[1],inactive
same,outcome,[2],inactive
same,outcome,[3],inactive
same,outcome,[9],inactive
same,outcome,[7],inactive
same,outcome,[8],inactive
COc1ccc(O)c(C(C)(C)C)c1,outcome,[4],inactive
same,outcome,[1],inactive
same,outcome,[2],inactive
same,outcome,[3],inactive
same,outcome,[5],inactive
same,outcome,[6],inactive
same,outcome,[7],inactive
same,outcome,[8],inactive
Cc1cc(-c2ccc(N)c(C)c2)ccc1N,outcome,[4],inactive
same,outcome,[1],inactive
same,outcome,[2],inactive
same,outcome,[3],inactive
same,outcome,[9],inactive
same,AC50,[6],87.2 µM (active)
same,outcome,[6],inactive
same,outcome,[8],inactive
Cc1cc2c3c(c1)C(c1ccccc1)=N[C@@H](NC(=O)c1ccncc1)C(=O)N3CC2,AC50,[4],50 µM (active)
same,outcome,[1],inactive
same,outcome,[2],inactive
same,outcome,[3],inactive
same,outcome,[6],inactive
CCSC(=O)N(CC)C1CCCCC1,outcome,[10],inactive
same,outcome,[1],inactive
same,outcome,[2],inactive
same,outcome,[3],inactive
N#Cc1ccc(N(CC(N)=O)CC(F)(F)F)cc1C(F)(F)F,outcome,[4],inactive
same,outcome,[1],inactive
same,outcome,[2],inactive
same,outcome,[3],inactive
same,outcome,[9],inactive
CCNc1nc(NC(C)C)nc(SC)n1,outcome,[1],inactive
same,outcome,[2],inactive
same,outcome,[3],inactive
COS(=O)(=O)OC,outcome,[4],inactive
same,outcome,[1],inactive
same,outcome,[2],inactive
same,outcome,[3],inactive
same,outcome,[9],inactive
same,outcome,[6],inactive
same,outcome,[7],inactive
same,outcome,[8],inactive
CCCN(CCC)N=O,outcome,[4],inactive
same,outcome,[1],inactive
same,outcome,[2],inactive
same,outcome,[3],inactive
same,outcome,[5],inactive
same,outcome,[9],inactive
same,outcome,[6],inactive
same,outcome,[7],inactive
same,outcome,[8],inactive
ClC1=C(Cl)[C@]2(Cl)[C@@H]3[C@@H](Cl)[C@H]4O[C@H]4[C@@H]3C1(Cl)C2(Cl)Cl,outcome,[4],inactive
same,outcome,[1],inactive
same,outcome,[2],inactive
same,outcome,[3],inactive
same,outcome,[5],inactive
same,AC50,[9],76.7 µM (active)
same,outcome,[6],inactive
same,outcome,[7],inactive
same,outcome,[8],inactive
NS(=O)(=O)C(F)(F)C(F)(F)C(F)(F)C(F)(F)C(F)(F)C(F)(F)C(F)(F)C(F)(F)F,AC50,[4],50 µM (active)
same,AC50,[1],13.3 µM (active)
same,AC50,[2],3.63 µM (active)
same,AC50,[3],31.4 µM (active)
same,outcome,[5],inactive
same,outcome,[9],inactive
same,outcome,[6],inactive
same,AC50,[7],46.1 µM (active)
same,AC50,[8],47 µM (active)
O=C(N[C@H]1CN2CCC1CC2)c1cc2ccoc2cn1,outcome,[4],inactive
same,outcome,[1],inactive
same,outcome,[2],inactive
same,outcome,[3],inactive
same,outcome,[9],inactive
same,outcome,[6],inactive
same,outcome,[7],inactive
same,outcome,[8],inactive
O=NN(c1ccccc1)c1ccccc1,outcome,[4],inactive
same,outcome,[1],inactive
same,outcome,[2],inactive
same,outcome,[9],inactive
same,outcome,[6],inactive
same,outcome,[8],inactive
Clc1ccc(Cl)cc1,outcome,[4],inactive
same,outcome,[1],inactive
same,outcome,[2],inactive
same,outcome,[3],inactive
same,outcome,[5],inactive
same,outcome,[9],inactive
same,outcome,[6],inactive
same,outcome,[7],inactive
same,outcome,[8],inactive
OCC(O)CO,outcome,[5],inactive
same,outcome,[9],inactive
same,outcome,[6],inactive
same,outcome,[7],inactive
same,outcome,[8],inactive
Oc1ccc(Cl)cc1Cl,outcome,[4],inactive
same,outcome,[1],inactive
same,outcome,[2],inactive
same,outcome,[3],inactive
same,outcome,[9],inactive
same,outcome,[6],inactive
same,outcome,[7],inactive
same,outcome,[8],inactive
Sc1ccccc1,outcome,[5],inactive
CC#Cc1cc(C)nc(Nc2ccccc2)n1,outcome,[4],inactive
same,outcome,[1],inactive
same,outcome,[2],inactive
same,AC50,[3],59.9 µM (active)
same,outcome,[9],inactive
same,outcome,[6],inactive
same,outcome,[7],inactive
c1ccc(-c2ccccc2)cc1,outcome,[4],inactive
same,outcome,[1],inactive
same,outcome,[2],inactive
same,outcome,[3],inactive
same,outcome,[9],inactive
same,outcome,[6],inactive
same,outcome,[7],inactive
same,outcome,[8],inactive
Cc1ccccc1O,outcome,[4],inactive
same,outcome,[1],inactive
same,outcome,[2],inactive
same,outcome,[3],inactive
same,outcome,[5],inactive
same,outcome,[9],inactive
same,outcome,[6],inactive
same,outcome,[8],inactive
Cc1ccccc1CO[C@@H]1C[C@@]2(C(C)C)CC[C@]1(C)O2,outcome,[1],inactive
same,outcome,[2],inactive
same,outcome,[3],inactive
CN(C)c1nc(=O)n(C2CCCCC2)c(=O)n1C,outcome,[1],inactive
same,outcome,[2],inactive
same,outcome,[3],inactive
O=C(O)C(F)(F)C(F)(F)C(F)(F)C(F)(F)C(F)(F)C(F)(F)C(F)(F)C(F)(F)C(F)(F)F,AC50,[10],36.2 µM (active)
same,AC50,[1],38.6 µM (active)
same,outcome,[2],inactive
same,AC50,[3],63.4 µM (active)
same,outcome,[5],inactive
same,outcome,[9],inactive
same,outcome,[6],inactive
same,outcome,[7],inactive
same,outcome,[8],inactive
